# Screening data (PubChem BioAssay)
# Compounds with a hit are over-represented: about 6.2% of the library has one in this group of screens.
# FMDV inh: High Throughput Screening for Foot and Mouth Disease Virus Antivirals; 410,000 tested, 1.2% active; AID 1159524, 2015; FMDV antiviral cell-based qHTS; Potency, µM (titrated, usually from 57.9 µM), for inactives: at the top dose activity change, negative = inhibition, most hits filed as inhibitors; calls by dose curve; tested in HEK293T cells; note: read-out not given here; potency is the fitted concentration of half-maximal effect; nearly all actives have a fitted effect of over 45% in size
# MARV entry inh: qHTS for inhibitors of binding or entry into cells for Marburg Virus; Marburg virus pseudotyped entry inhibition, cell reporter; AID 540276, 2011; Potency, µM (doses to about 37.8 µM), without a hit: at the top dose activity change, negative = inhibition, hits mostly inhibitors; 300,000 tested, 1.8% active; calls by dose curve; tested in HEK293 cells; note: potency is the fitted concentration of half-maximal effect
# HCMV inh: qHTS Assay for inhibitors of the human cytomegalovirus (HCMV); HFF cells, HCMV-luciferase reporter, 72 h; stronger effect = lower value; activity change, negative = inhibition, % at 57.5 µM; 410,000 tested, 4.5% active; AID 1259415, 2018; in the data active = activity change below about -60%; inconclusive = no clear call, values can overlap the other calls; inactive = above about -39%
#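 Steps: HFFs plated, 16 h 37C; compounds added; HCMV-luciferase added to MOI 1 PFU/cell; 72 h 37C; OneGlo reagent, 5 min room temperature; luminescence read, normalized to controls.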
# Lassa entry inh: qHTS for Inhibitors of binding or entry into cells for Lassa Virus | Potency, µM (doses to about 37.9 µM), for inactives: top-dose activity change, negative = inhibition, actives largely listed as inhibitors | Lassa virus pseudotype entry inhibition, cell reporter | 300,000 tested, 1.2% active; calls by dose curve; tested in HEK293 cells; note: potency is the fitted concentration of half-maximal effect; nearly all actives have a fitted effect of over 50% in size
# Numbers without * were called inactive; ? = inconclusive; . = not tested or not shown; ! = not active in a repeat; [ ] = dose if it differs, or a comment. % is set by controls: 0 for no effect and ±100 for the full control effect.
SMILES,FMDV inh,MARV entry inh,HCMV inh,Lassa entry inh
CCCCCc1c(-c2ccc(F)cc2)ncn1CCc1ccccc1OC,?,.,-28,.
c1ccc(C(CN2CCOCC2)c2ccccc2)cc1,4%,20%,40,-2%
Cc1ccc(OCC(O)C(C)NC(C)C)c2c1CCC2 (stereo unspecified),-15%,16µM*,.,.
COc1ccc2cc(C(=O)N3CCN(Cc4ccc5c(c4)OCO5)CC3)[nH]c2c1,-25%,?,0,?
CCn1cc(S(=O)(=O)NC2CCCCC2)cn1,10%,-24%[46.1 µM],-60*,?
COc1ccc(S(=O)(=O)NCC(c2ccco2)N2CCN(c3ccccc3)CC2)cc1OC (stereo unspecified),14%,.,112,-6%[46.1 µM]
COc1cccc2c1C(=O)c1c(O)c3c(c(O)c1C2=O)C[C@@](O)(C(=O)CO)C[C@@H]3O[C@H]1C[C@H](N)[C@H](O)[C@H](C)O1,?,0.73µM*,-98*,0.37µM*
COc1ccc(-n2c(CNC(=O)c3ccc(OC)cc3OC)nnc2SC)cc1,8%,.,.,.
NCC1OC(O[C@H]2[C@H](O)[C@@H](OC3C(O)C(N)CC(N)C3OC3OC(CO)C(O)C(O)C3N)O[C@@H]2CO)C(N)C(O)C1O (stereo partly specified),.,11%,.,21%
Cc1cccc(C)c1NC(=O)CN(C)CCc1ccccc1,-19%,.,27,.
COCCc1nn2c(=O)cc(COC(=O)c3ccc(C(C)(C)C)cc3)nc2s1,?,.,-14,1%[46.1 µM]
COc1cc(CNCCc2ccc(S(N)(=O)=O)cc2)ccc1OCc1ccc(Cl)cc1,?,?,-93*,?
CC(/C=N/n1c(-c2ccc(Cl)cc2)n[nH]c1=S)=C\c1ccco1,0%,-22%,94,-27%
CC(C)NC(=O)CCn1c(SCc2c(F)cccc2Cl)nc2c(sc3ccccc32)c1=O,-4%,-18%[46.1 µM],-12,26%[46.1 µM]
S=c1[nH]nc(COc2ccccc2)n1/N=C/C(Cl)=C/c1ccccc1,35µM*,2%,12,18µM*
Cc1ccccc1NC(=S)NCCSc1ccc(Cl)cc1,13%,?,-64*,?
COc1ccc(C(=O)NN(C)c2nc(-c3ccccc3)nnc2C(F)(F)F)cc1,-24%,8%,-13,-10%
COCCNC(=S)N1C[C@H]2CON(C)[C@H]2C[C@H]1c1ccccc1Br,.,.,-11,.
Cc1ccc(Nc2sc(C(=O)c3ccccc3)c(N)c2C(=O)Nc2ccc(Cl)cc2)cc1,-53%,.,-103*,-6%[46.1 µM]
CC(C)Cc1nc(SCC(=O)NCC2CCCO2)c2c(=O)n(C)c(=O)n(C)c2n1 (stereo unspecified),-5%,.,-78*,.
CC(C)C(c1nnnn1Cc1ccco1)N1CCN(c2nc3ccccc3s2)CC1 (stereo unspecified),22µM*,-9%[46.1 µM],?,?
O=C(NCCC1=CCCCC1)c1ccc2c(c1)N(Cc1cccc(Cl)c1)C(=O)c1ccccc1S2=O (stereo unspecified),11%,.,-63*,-27%[46.1 µM]
Cc1ccc(-n2ncc3c(N4CCCCCC4)ncnc32)cc1C,56µM*,.,-98*,22%[46.1 µM]
CCOC(=O)c1sc(=S)n(-c2cc(F)ccc2F)c1N,?,13%,-40,-8%
O=C(c1ccco1)N(CC1CCCO1)c1nc(-c2ccccc2)cs1 (stereo unspecified),?,1%,-101*,-15%
SMILES,FMDV inh,MARV entry inh,HCMV inh,Lassa entry inh
COc1ccc(C(=O)Nc2nc3ccccc3[nH]2)cc1OC,21%,-20%,119,12%
CC(C)Cc1ccc(C(C)/C=C2/CCC(CN3CCCCC3)C2=O)cc1 (stereo unspecified),40µM*,?,-28,?
COc1ccc(C(=O)Nc2ccc(/C(C)=N/NC(=O)c3ccccc3O)cc2)cc1OC,-4%,13µM*,-3,13%
C=CCN1c2ccccc2[C@]23C[C@@H](C(=O)OC)N(C(=O)Nc4ccccc4F)C2=NC(C(=O)OC)=C(C(=O)OC)[C@H]13,.,3%[14.2 µM],.,.
Cc1cc(SCc2sc(-c3ccc(C(F)(F)F)c(F)c3)nc2C)ccc1OCC(=O)O,-10%,.,.,.
CC(=O)N(CCC(c1ccco1)C(C)C)Cc1ccc(Cl)cc1 (stereo unspecified),-28%,-25%[46.1 µM],-36,10µM*
COc1ccc(COC(=O)N/N=C2\C[C@@H](O)[C@@H](O)[C@@H]3[C@@H]4C(=O)N(Cc5ccc6c(c5)OCO6)C(=O)[C@@H]4CC[C@@H]23)cc1,.,4%[14.2 µM],.,.
O=C1N=C(N2CCCCC2)S/C1=C\c1ccccc1F,86%,?,14,-26%
COc1cc(N)c(Cc2nccc3cc(OC)c(OC)cc23)cc1OC,-26%,-15%[46.1 µM],2,?
COc1ccc(NC(=O)c2c(C)oc3ccc(O)c(CN4CCCCCC4)c23)cc1Cl,0%,4.5µM*,-94*,?
Cc1cc(C)cc(OC(C)C(=O)Nc2nonc2-c2ccc(Br)cc2)c1 (stereo unspecified),-30%,-3%[46.1 µM],-62*,11%[46.1 µM]
Cc1ccccc1Cn1c(C)c(CNCCCc2ccccc2)c(C(=O)O)c1C,-9%,-32%[46.1 µM],12,?
CCc1cc(C(=O)NNC(=O)CCl)sc1C,15%,?,-64*,?
COc1ccc(-c2cc(C(=O)N/N=C(\C)c3cccnc3)c3ccccc3n2)cc1,29%,-20%,47,-27%
CC[n+]1c(/C=C/Nc2ccccc2)oc2ccc(OC)cc21,-2%,?,-33,-12%
COc1ccc(-n2nc(C(=O)Nc3cc(C)ccn3)c3c4ccccc4n(C)c3c2=O)cc1Cl,3%,-1%[46.1 µM],-20,-1%[46.1 µM]
N#Cc1ccc(NC(=O)Nc2ccc(Cl)cc2)cc1,?,?,-101*,?
O=C(NNc1nc(-c2ccc(F)cc2)cs1)c1ccccc1,13%,?,-99*,?
Cc1ccc(NC(=O)CN2C(=O)CSc3ccc(S(=O)(=O)N4CCCC4)cc32)c(C)c1,16%,.,8,2%[46.1 µM]
Cc1cc(C(=O)CSc2nnc3ccccn23)c(C)n1-c1ccccc1,3.2µM*,0.32µM*,-72*,0.89µM*
Cn1nc(-c2ccc(OCC(=O)N3CCN(Cc4ccccc4)CC3)cc2)c2ccccc2c1=O,16µM*,8.2µM*,?,-15%
Cc1ccc2c(c1)c1c(c(=O)n(-c3ccccc3C)c(=O)n1CC(=O)NCc1ccccc1)n2C,?,.,?,-6%[46.1 µM]
CN(C)CCNc1nc(-c2ccco2)c2c(c1C#N)CC(C)(C)OC2,-12%,-18%,-100*,2%
CC(C)(C)c1ccc(C(=O)NC(=S)Nc2ccc(N3CCOCC3)cc2)cc1,-15%,0.79µM*,-19,?
CN(C)c1ccc(CNc2nc3cc(-c4ccc(F)cc4)sc3c(=O)n2C)cc1,0%,.,-86*,.
COc1ccc(C2C(=O)N(C3CCCCCC3)CC(=O)N2Cc2ccccc2)cc1 (stereo unspecified),-29%,.,-67*,?
COc1ccccc1NS(=O)(=O)c1cc(NC(=O)C(C)C)ccc1N1CCCCC1,55%,0.79µM*,-38,?
Cc1cc(C)n2nc(C(=O)NC(c3ccccc3)c3ccccc3)nc2n1,-21%,?,-74*,?
